Data: PubChem BioAssay (NCI)
“And” between values parts separate entries of the source, which are not always exact repeats. Equal values may be shown once. About 79,000 compounds went through this panel and 15% of them were active in at least one assay; those are over-represented in the sample as a whole. Values without a mark were called inactive. The source made the active and inactive calls. Rule as the data show it: active = growth inhibition above about 70%; inactive = the rest.

Key:
[1] = NCI Yeast Anticancer Drug Screen. Data for the rad50 strain (AID 155);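 also: 0% = growth of vehicle-only cultures of the same strain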; settings: S. cerevisiae rad50 strain growth inhibition, stronger effect = higher value; at 50.0 µM unless noted
In short: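 Inhibition values express reduced yeast growth in compound-treated cultures relative to vehicle-treated controls.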

[2] = NCI Yeast Anticancer Drug Screen. Data for the mec2-1 strain (AID 157); settings: S. cerevisiae mec2-1 strain, stronger effect = higher value; at 50.0 µM unless noted
In short: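 Vehicle-treated cultures served as reference for growth inhibition of compound-exposed mec2-1 yeast.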

[3] = NCI Yeast Anticancer Drug Screen. Data for the sgs1 mgt1 strain (AID 161);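 also: 0% = growth of cultures given vehicle only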; settings: S. cerevisiae sgs1 mgt1 strain, stronger effect = higher value; at 50.0 µM unless noted
In short: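 Read-out: growth inhibition vs vehicle controls. Cells: mutant yeast strain deficient in DNA damage repair.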

[4] = NCI Yeast Anticancer Drug Screen. Data for the cln2 rad14 strain (AID 165);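 also: 0% = growth equal to vehicle treated cultures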; settings: S. cerevisiae cln2 rad14 strain, stronger effect = higher value; at 50.0 µM unless noted
In short: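 Each compound was tested on cln2 rad14 yeast. Inhibition of growth was calculated against vehicle-exposed controls.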

[5] = NCI Yeast Anticancer Drug Screen. Data for the bub3 strain (AID 167); settings: S. cerevisiae bub3 mutant strain, stronger effect = higher value; at 50.0 µM unless noted
In short: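 Steps: expose the mutant yeast strain to compound; grow alongside vehicle-treated cultures; measure growth; express inhibition against the vehicle cultures.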

[6] = NCI Yeast Anticancer Drug Screen. Data for the mlh1 rad18 strain (AID 175); settings: S. cerevisiae mlh1 rad18 strain growth inhibition, stronger effect = higher value; at 50.0 µM unless noted
In short: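 Vehicle-treated cultures served as the reference for growth inhibition in a yeast strain carrying DNA damage repair alterations exposed to each compound.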

Row | SMILES | growth inhibition [1] | growth inhibition [2] | growth inhibition [3] | growth inhibition [4] | growth inhibition [5] | growth inhibition [6]
1 | CC(=O)C[n+]1cccc(Br)c1 | -6.7% | 8.7% | 10.2% | -8.15% | 9.5% | -5.9%
2 | Cc1cc(-c2ccc(N=Nc3ccc4c(S(=O)(=O)O)cc(S(=O)(=O)O)c(N)c4c3O)c(C)c2)ccc1N=Nc1ccc2c(S(=O)(=O)O)cc(S(=O)(=O)O)c(N)c2c1O | -137% and -0.25% | -40.7% and -71.1% | -56.4% and -33.9% | -147% and -4.9% | -118% and -26.3% | -49.2% and -11.2%
3 | CCCCCCCCCCCC(=O)NC(=S)Nc1cccc(O)c1 | 84.3% (active) | 63.8% | 74.4% (active) | 90.3% (active) | 93% (active) | 81.4% (active)
4 | COc1ccc2c(c1)[n+](=O)c(C(=O)C/C(=N/NC(=O)c1ccccc1O)C(=O)Nc1ccc(Cl)c(C(F)(F)F)c1)c(C)n2[O-] | 25.1% | 9.4% | 14.5% | 8.75% | 34.2% | 1.35%
5 | CC12CC(=O)OC1(C)C1CCC2C1 (stereo unspecified) | 9.25% | 10.3% | -5.25% | -10.7% | -10.2% | 9.05%
6 | N#Cc1cccc2c1Nc1ccccc1S2 | -9.75% | -21.8% | -10.7% | 8.8% | 5.9% | -19.9%
7 | Cc1c(CCN2CCOCC2)c(N2CCOCC2)n2c(nc3ccccc32)c1C#N | -14.7% | -11.9% | -9.2% | 1% | -16.3% | -15%
8 | NC(=S)N/N=C\c1cccc(O)c1O | 2.9% | 25.1% | 21% | 7% | 13.4% | 12.7%
9 | CS(=O)(=O)OCCN(CCOS(C)(=O)=O)c1cc(C(N)=O)c([N+](=O)[O-])cc1[N+](=O)[O-] | -5.05% | 9.55% | -11.7% | -12.9% | -0.35% | 16.9%
10 | FC(F)(F)COP1(OCC(F)(F)F)=NP(OCC(F)(F)F)(OCC(F)(F)F)=NP(OCC(F)(F)F)(OCC(F)(F)F)=N1 | -1.2% | 14.3% | -5.15% | -4.55% | -3.45% | 6.8%
11 | CCc1ccc2c(c1)CCCC2(C)C | -2.5% | -10.2% | 2.25% | -8.3% | 0.3% | -0.05%
12 | COC(=O)C(=O)C1CCc2ccc3ccccc3c2C1=O (stereo unspecified) | -5.8% | 2.3% | 24.2% | -4.65% | 2.3% | 38.5%
13 | COC(=O)Nn1c(C)c(C(=O)OC)c(C(=O)Nc2ccccc2)c1-c1ccccc1 | 6.1% | -3% | -5.2% | -1.45% | 5.05% | 23.5%
14 | CCC(C)C(O)C(C(=O)O)C1CCCCC1 (stereo unspecified) | 31.6% | 23.2% | 15.4% | 39.5% | 23.9% | 26%
15 | C=C1CCCC(C)(C)[C@@H]1CC/C(C)=C/Cn1c2cccc(=O)c-2nc2ccccc21 | 12.8% | 6.75% | 2.15% | 2.4% | -17.4% | 19.2%
16 | Nc1nnc2nc(C3(c4nc5nnc(N)n5[nH]c4=O)CCCC3=O)c(=O)[nH]n12 | 13.4% | -10.8% | -8.7% | 3.45% | 4.6% | 16.2%
17 | COc1cccc(C2C(C(=O)Nc3cc(=O)n(C)c(=O)n3C)=C(C)NC(C)=C2C(=O)Nc2cc(=O)n(C)c(=O)n2C)c1O | -15.1% | 13% | 13.4% | 12.2% | 2.55% | 14.8%
18 | OC1C(SCc2ccccc2)OCC2OC3(CCCCC3)OC21 (stereo unspecified) | -5.1% | -5.7% | -9% | -5.9% | 1.75% | 9.45%

Row | SMILES | growth inhibition [1] | growth inhibition [2] | growth inhibition [3] | growth inhibition [4] | growth inhibition [5] | growth inhibition [6]
19 | CC1(C)C2CC(O)C1CCC2=O (stereo unspecified) | -4.15% | -16.2% | -33.8% | 6% | -21% | -35.5%
20 | O=CC(=O)C(O)C(O)C(O)CO (stereo unspecified) | 9.5% | 22.9% | 26.2% | -0.05% | -4.95% | 19.4%
21 | Cc1ccc([N+](=O)[O-])cc1NC(=O)/C(=N/NC(=S)NN)C1SC(=S)NC1=O (stereo unspecified) | 19.4% | -12.1% | 12.2% | 20.9% | -19.6% | -8.75%
22 | COS(=O)(=O)N(C)c1nc(N(C)C)nc(N(C)C)n1 | -2.25% | -12.2% | -1.2% | 22.9% | 3.95% | -0.95%
23 | Cc1nc2ccccc2c(=O)n1NC(=O)Cc1ccccc1 | -22.6% | -11.1% | -7.45% | 2.2% | -12.4% | -23.1%
24 | CCc1n[nH]c(=O)n1-n1c(C)ccc1C | -15.8% | -25.9% | -5.2% | 3.15% | -33% | -15.2%
25 | CCC(C(N)=O)c1ccccc1 (stereo unspecified) | -16.3% | -5.65% | 13.9% | -6.75% | -3.9% | -3.6%
26 | COC(=O)CCC(NC(=S)N/N=C(\C)c1ccco1)C(=O)OC (stereo unspecified) | -18.1% | -20.8% | 0.25% | 26.6% | -5.2% | -16.3%
27 | Cc1cc(C(=O)O)c(C(=O)O)c(Cl)n1 | -9.15% | -5% | 0.45% | -12.9% | -16.9% | 4.8%
28 | O=C(O)C1C2CCCC21 (stereo unspecified) | -10.8% | 30.2% | -4.75% | 25.9% | 2% | 0.8%
29 | CCN(CC)c1c(C)c(-c2ccccc2)n[n+]([O-])c1-c1ccccc1 | 35.9% | 24.1% | 14.4% | 1.85% | 17.9% | 24.8%
30 | CC(C)(Nc1ccccc1)C(=O)OC(C)(C)C(=O)Nc1ccccc1 | -7% | -25.5% | -12.4% | 2.05% | -6.45% | -7.4%
31 | S=c1[nH]nc2scnn12 | -2.85% | 3.55% | 4.25% | -45.5% | 7.4% | -9.3%
32 | O=C(O)c1ccc(NCC(O)COc2ccc([N+](=O)[O-])cc2)cc1 (stereo unspecified) | -6.7% | 4.85% | -2.8% | 5.4% | -3.55% | 0.25%
33 | Cc1cccc(C)c1NS(=O)(=O)c1ccc(Cl)cc1 | 91.8% (active) | 84.4% (active) | 68.7% | 91.7% (active) | 94% (active) | 90.4% (active)
34 | O=C(c1ccc(Cl)cc1)c1ccc(OCCCOc2ccc(C(=O)c3ccc(Cl)cc3)cc2Cl)c(Cl)c1 | 9.55% | -7.95% | -2.35% | -46.9% | -20.3% | 2.15%
35 | O=C(c1ccccc1)c1ccc2c(Cl)ccc3c2c1CC3 | -2.8% | -21.3% | -9.75% | 12.8% | 7.6% | -8.45%
36 | C/C=C/C=C/C(=O)OCCCC | 6.95% | -0.65% | -8.55% | 5.65% | 15.1% | -1.75%
